The list is not random: actives were taken first. Their share in the collection is about 2.6%.
Granule exo inh: LAMP-1 surface exposure blockers, TALL-104 cells – cell-based, flow cytometry, MLPCN library, primary screen; TALL-104 LAMP-1 surface exposure; cells stimulated with thapsigargin and PMA; hit rate 0.66% among 360,000; inhibition, % at 10 µM; AID 651702, 2012;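 active means inhibition above about 55%, limit read from the data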
ABHD5 PLIN5 PPI: ABHD5-PLIN5 interaction inhibitors, primary screen, cell lysate, split luciferase complementation, luminescence; Perilipin-5 (Homo sapiens) + 1-acylglycerol-3-phosphate O-acyltransferase ABHD5 (Homo …; Split G. princeps luciferase complementation, 4 h; inhibition, % at 4 µM; hit rate 0.78% among 360,000; AID 602281, 2012;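 active means inhibition above the mean inhibition across every tested compound plus 3 SD, cut at about 22% in these data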;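 further: 0% = DMSO only wells and the 100% control is not disclosed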
Rce1 inhib: yeast Rce1p protease inhibitors, primary screen, biochemical, fluorescence, cell-free homogeneous; CAAX prenyl protease 2 (Saccharomyces cerevisiae (strain ATCC 204508 / S288c)), Q03530; yeast membranes, quenched prenylated peptide cleavage fluorescence; calls only; hit rate 0.27% among 290,000; AID 2563, 2010;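 active means fall in fluorescence gain of 50% or more versus controls, with final raw signal at or below 3038400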;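 further: plate controls were neutral control wells for no effect and wells lacking membranes for full effect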
Target sequence (Q03530 whole entry, looked up): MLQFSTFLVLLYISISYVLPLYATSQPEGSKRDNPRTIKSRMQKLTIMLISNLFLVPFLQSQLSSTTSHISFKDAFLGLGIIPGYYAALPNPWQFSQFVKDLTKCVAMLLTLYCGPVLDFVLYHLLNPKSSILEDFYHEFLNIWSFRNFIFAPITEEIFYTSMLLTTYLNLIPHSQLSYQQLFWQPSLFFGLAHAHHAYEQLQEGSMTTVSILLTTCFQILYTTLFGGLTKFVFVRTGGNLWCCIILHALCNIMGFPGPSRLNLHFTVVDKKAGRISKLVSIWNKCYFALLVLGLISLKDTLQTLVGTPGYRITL
Platelet DG rel: inhibitors of platelet dense granule secretion, primary screen, cell-based, MLPCN, human platelets | human platelet-rich plasma, SFLLRN dense granule ATP release, luminescence | hit rate 0.22% among 300,000 | AID 1663, 2009 | inhibition, %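 (compounds screened at 7.5 µM in platelet-rich plasma)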;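 active means mean replicate score, as percent of positive control, at or above 50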
PfM18AAP inh-1: PfM18AAP inhibitors, malaria aminopeptidase, primary screen, biochemical, QFRET, recombinant enzyme. H-Glu-NHMec fluorogenic cleavage. M18 aspartyl aminopeptidase (Plasmodium falciparum 3D7). hit rate 1.2% among 290,000. inhibition, % at 7.35 µM;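 active means inhibition above the campaign mean inhibition over all tested compounds plus 3 SD, cut at about 28% in these data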;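 further: 0% = plate median of test compound wells and 100% = 2 mM ZnCl2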
PfM18AAP inh-2: PfM18AAP inhibitors, malaria aminopeptidase, confirmation, biochemical, QFRET, recombinant enzyme, triplicate; shares compounds with PfM18AAP inh-1; hit rate 28% among 2,400; H-Glu-NHMec fluorogenic cleavage; AID 2170, 2009; inhibition, % at 7.35 µM;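 active means mean inhibition over replicate wells above the hit cutoff set for the earlier primary screen, cut at about 29% in these data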;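 further: 0% = median of test compound wells and 100% = 2 mM ZnCl2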
CTSL1 counter: cathepsin L1 inhibitors, retest, confirmation, counter-screen for PFM18AAP inhibitor project, biochemical, QFRET, triplicate. AID 2178, 2009. inhibition, % at 5.96 µM. shares compounds with PfM18AAP inh-1. purified cathepsin L1, Z-Leu-Arg-MCA fluorescence. 2,400 tested, under 10 active;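 active means average inhibition across replicates above the hit cutoff set in the earlier primary screen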;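 further: 0% = median of test compound wells and 100% = Z-Phe-Ala-diazomethylketone 1 µM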
An asterisk follows results filed as active; i = inactive; ? = inconclusive; · = no result shown.

SMILES	Granule exo inh	ABHD5 PLIN5 PPI	Rce1 inhib	Platelet DG rel	PfM18AAP inh-1	PfM18AAP inh-2	CTSL1 counter
COc1ccc(-n2c(-c3ccc(C(C)(C)C)cc3)n[nH]c2=S)c(OC)c1	-7	-12	·	·	·	·	·
COc1ccc(Br)cc1C(=O)Nc1ccc(NC(=O)c2ccco2)cc1	-4	4	i	7	1	·	·
O=c1nc(N/N=C/C=C/c2ccccc2)cn[nH]1	-3	-2	·	39	41*	-1	4
Cc1csc2c(SCC(=O)NNS(=O)(=O)c3cccc(C(F)(F)F)c3)ncnc12	-8	-3	i	24	36*	-38	-4
COc1cccc(C2c3[nH]c4ccccc4c3C[C@H]3C(=O)N(C4CCN(Cc5ccccc5)CC4)CC(=O)N23)c1 (stereo not given in full)	16	5	i	-5	1	·	·
COc1cc(NC(=O)Nn2cnnc2)cc(OC)c1OC	-6	6	i	-52	69*	54*	-2
COc1ccc(NC(=O)Cn2c(CCC(=O)O)ccc2-c2ccccc2)cc1	1	2	i	-1	11	·	·
CC(C)n1c(CN2CCN(C)CC2)nc2c1c(=O)n(C)c(=O)n2C	1	-3	i	3	0	·	·
CCOC(=O)c1c(-c2ccc(OC)cc2)csc1/N=C/C1=C(O)CCCC1=O	-2	-3	i	-6	37*	-30	4
O=C(NNc1ccc(-c2csnn2)cc1)c1ccccc1C(F)(F)F	8	-3	i	5	40*	13	2
NS(=O)(=O)c1ccc(NC(=S)NC2CC2)cc1	0	-1	i	1	32*	-2	-1
CN(c1ccccc1)S(=O)(=O)c1cccc(NC(=O)COc2ccccc2)c1	-2	3	·	·	·	·	·
O=C1/C(=C\c2ccc(O)c(O)c2)N=C2CCCCCN12	7	4	i	10	65*	56*	4
O=C1/C(=C/Nc2ccc3c(c2)OCO3)CCc2ccccc21	98*	-7	i	?	18	·	·
Cc1ccc(S(=O)(=O)N2CCN(CC(=O)N/N=C\C(Cl)=C\c3ccccc3)CC2)cc1	8	-1	i	0	-6	·	·
Cc1c(C(=O)OCC(=O)N2CCCCC2C)oc2ccccc12 (stereo not given)	-1	-3	·	·	·	·	·
Nc1ccccc1Nc1cc(-c2ccccc2)[nH]n1	2	8	i	-9	39*	-27	4
CCOC(=O)c1c(C)[nH]c(C)c1C(=O)COC(=O)c1cc2ccccc2cc1OC	2	-1	i	5	-8	·	·
O=C(NNc1cccc(Cl)n1)Nc1ccc(Cl)cc1	3	-2	i	-5	56*	36*	-2
O=c1[nH]ncn1-c1ccccc1C(F)(F)F	0	4	i	-4	11	·	·
C(=C\c1ccco1)/C=N/n1cnnc1	2	12	i	·	58*	-6	1
O=C(NNc1nc2ccccc2s1)Nc1ccc(Cl)c(Cl)c1	5	-13	i	-2	60*	49*	-4
Brc1ccc(C2=CSC3=NCCN23)cc1	1	-8	i	-1	9	·	·
COc1ccc(C2C([N+](=O)[O-])=C(C)N(C)C(=O)N2C)cc1OC (stereo not given)	0	1	i	0	4	·	·
C/C(=C/c1oc2ccc(O)cc2c1[N+](=O)[O-])N(C)C	-1	4	i	10	37*	-23	8
SMILES	Granule exo inh	ABHD5 PLIN5 PPI	Rce1 inhib	Platelet DG rel	PfM18AAP inh-1	PfM18AAP inh-2	CTSL1 counter
Cc1c(C(=O)Nc2ccc(Cl)cc2)c2ccccn2c1C(=O)c1ccccc1	-3	3	i	4	-6	·	·
Cc1cc2c(C)nc(N/N=C/c3ccc(F)cc3)nc2o1	0	2	i	5	46*	-49	0
C=C1C(=O)O[C@H]2C[C@]3(C)C([C@@H](OC(=O)/C(C)=C/C)[C@H]12)[C@](C)(O)CC[C@H]3O (stereo not given in full)	-6	12	i	-2	1	·	·
COc1ccc(NC(=O)c2ccccc2NC(=O)c2ccccc2C(=O)O)c(OC)c1	-6	-6	i	-4	-2	·	·
CCOC(=O)c1nnc(-c2ccc(C)cc2)nc1Sc1ccc(Cl)cc1	-6	-9	i	-7	0	·	·
CCCn1c2ccc(C)cc2c2nnc(SCCN3CCCCC3)nc21	42	3	i	-2	-4	·	·
Cc1ccc(N(CC(=O)NC(C)C)C(=O)CCC(=O)Nc2nccs2)cc1	10	-9	i	0	-3	·	·
C#CCOCCOCCOCCNc1nc(N2CCN(C(=O)CCCCCCCCCCNC(=O)Cn3cc(C[C@@H](C)O)nn3)CC2)nc(N2CCN(C(=O)CCCCCCCCCCNC(=O)Cn3cc(C[C@@H](C)O)nn3)CC2)n1	-1	15	·	·	·	·	·
Cn1c(SCC(=O)c2ccc(O)c(O)c2)nnc1-c1ccccc1	-4	6	i	9	48*	17	3
CSc1nc(N)nc2c1ncn2C1OC(CO)CC1O (stereo not given)	1	0	·	·	·	·	·
O=C(CSc1nc2ccccc2s1)NNC(=O)Nc1ccc(Cl)c(Cl)c1	-3	2	i	-1	52*	-22	3
CC/C(=C/c1sc2ccccc2[n+]1CC)SC	0	-8	i	12	46*	-32	5
COc1cc(/C=N/NC(=O)c2ccoc2C)ccc1O	2	2	i	12	6	·	·
CCCCOc1ccccc1/C=N/NC(=O)CC#N	-3	-11	i	-16	38*	-13	-6
O=C(O)Cc1c[nH]c2cccc(O)c12	8	10	i	-1	44*	0	-6
NNc1nccc(Nc2ccccc2C(=O)O)n1	-1	0	i	-2	43*	26	3
CCOC(=O)c1cnc2c(C(=O)OC)cccc2c1NCc1ccco1	-1	2	i	2	41*	-30	4
OCCn1c(-c2ccc3c(c2)OCO3)csc1=Nc1ccccc1	0	-8	i	-2	37*	-52	3
Cc1ccc(O)c(NC(=O)/C=C/C(=O)O)c1	-2	-1	i	-9	33*	-22	4
Cc1cc(NC(=O)NC2(C(F)(F)F)Oc3ccc(Cl)cc3O2)no1 (stereo not given)	-5	9	i	3	88*	83*	-2
COc1ccc(NC(=O)Cc2ccc(Cl)c(Cl)c2)cn1	0	5	i	1	-1	·	·

Assay outcomes as filed in PubChem.
